From PubChem BioAssay (NCI)
Compounds without any hit were thinned out: in the full panel of roughly 83,000, 20% have a hit.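 Growth was measured after 48 h exposure to one concentration of compound in 96-well plates. Values under 10 count as active.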 A number with no mark means an inactive call. Calls of active or inactive are those of the source.

What was measured:
Experiment in all cases: NCI-60 one-dose screen, 48 h (100 = growth as untreated, 0 = no growth, -100 = all killed)
NCI-H23 lung = details: 10 µM unless noted
NCI-H226 lung = details: 10 µM unless noted
NCI-H322M lung = details: 10 µM unless noted
HOP-62 NSCLC = details: 10 µM unless noted
NCI-H460 lung = details: 10 µM unless noted
HOP-92 NSCLC = details: 10 µM
A549/ATCC NSCLC = details: 10 µM unless noted
786-0 renal = details: 10 µM unless noted
COLO 205 colon = details: 10 µM unless noted
DU-145 prostate = details: 10 µM unless noted
K-562 leukemia = details: 10 µM unless noted
MALME-3M melanoma = details: 10 µM unless noted
MDA-MB-231 breast = details: 10 µM unless noted
RXF 393 renal = details: 10 µM unless noted
SF-268 CNS = details: 10 µM unless noted
SF-295 CNS = details: 10 µM unless noted
SF-539 CNS = details: 10 µM unless noted
UACC-257 melanoma = details: 10 µM unless noted
M14 melanoma = details: 10 µM unless noted
NCI-H522 lung = details: 10 µM unless noted

Compound: CC(C)(O)c1cncc(-c2ccc3ncnc(NCc4ccccc4)c3c2)c1
- growth (NCI-H23 lung): 71.1%
- growth (NCI-H226 lung): 74.8%
- growth (NCI-H322M lung): 102%
- growth (HOP-62 NSCLC): 66%
- growth (NCI-H460 lung): 97.6%
- growth (HOP-92 NSCLC): 72.3%
- growth (A549/ATCC NSCLC): 85%
- growth (786-0 renal): 76.3%
- growth (COLO 205 colon): 113%
- growth (DU-145 prostate): 62.7%
- growth (K-562 leukemia): 103%
- growth (MALME-3M melanoma): 101%
- growth (MDA-MB-231 breast): 72.9%
- growth (RXF 393 renal): -7.38% (active)
- growth (SF-268 CNS): 65%
- growth (SF-295 CNS): 85%
- growth (SF-539 CNS): 85.3%
- growth (UACC-257 melanoma): 95.5%
- growth (M14 melanoma): 105%

Compound: Cc1cc(S(=O)(=O)N(C)C)cc(NCC(=O)NC(=O)NCC(C)C)c1C
- growth (NCI-H23 lung): 94.5%
- growth (NCI-H226 lung): 90.7%
- growth (NCI-H322M lung): 100%
- growth (HOP-62 NSCLC): 78.6%
- growth (NCI-H460 lung): 109%
- growth (HOP-92 NSCLC): 84.5%
- growth (A549/ATCC NSCLC): 88%
- growth (786-0 renal): 91.1%
- growth (DU-145 prostate): 85.1%
- growth (K-562 leukemia): 97.1%
- growth (MALME-3M melanoma): 106%
- growth (MDA-MB-231 breast): 85.6%
- growth (RXF 393 renal): 64.8%
- growth (SF-268 CNS): 81.5%
- growth (SF-295 CNS): 100%
- growth (SF-539 CNS): 97.1%
- growth (UACC-257 melanoma): 103%
- growth (M14 melanoma): 100%

Compound: CNC(=O)c1cc(-n2ccc3cc(NC(=O)Nc4ccc(N5CCOCC5)c(C(F)(F)F)c4)ccc32)ccn1
- growth (NCI-H23 lung): 50.4%
- growth (NCI-H226 lung): 73.6%
- growth (NCI-H322M lung): 75.5%
- growth (HOP-62 NSCLC): 55.7%
- growth (NCI-H460 lung): 34.3%
- growth (HOP-92 NSCLC): 56%
- growth (A549/ATCC NSCLC): 36.4%
- growth (786-0 renal): 13.6%
- growth (COLO 205 colon): 26.4%
- growth (DU-145 prostate): 54.9%
- growth (K-562 leukemia): 4.09% (active)
- growth (MALME-3M melanoma): 82%
- growth (MDA-MB-231 breast): 45.4%
- growth (RXF 393 renal): -27.5% (active)
- growth (SF-268 CNS): 72.6%
- growth (SF-295 CNS): 12.3%
- growth (SF-539 CNS): 23.3%
- growth (UACC-257 melanoma): 56.8%
- growth (M14 melanoma): 23.6%

Compound: O=C(CSc1nc2ccccc2c(=O)n1-c1ccccc1)Nc1cccc(C(=O)/C=C/c2ccccc2Cl)c1
- growth (NCI-H23 lung): 96.8%
- growth (NCI-H226 lung): 97.1%
- growth (NCI-H322M lung): 106%
- growth (HOP-62 NSCLC): 118%
- growth (NCI-H460 lung): 101%
- growth (NCI-H522 lung): 97.4%
- growth (A549/ATCC NSCLC): 97.6%
- growth (786-0 renal): 105%
- growth (COLO 205 colon): 119%
- growth (DU-145 prostate): 105%
- growth (K-562 leukemia): 94.8%
- growth (MALME-3M melanoma): 113%
- growth (MDA-MB-231 breast): 99.7%
- growth (RXF 393 renal): 96.7%
- growth (SF-268 CNS): 101%
- growth (SF-295 CNS): 102%
- growth (SF-539 CNS): 102%
- growth (UACC-257 melanoma): 112%
- growth (M14 melanoma): 103%

Compound: O=C1Nc2ccccc2/C1=C/c1ccc(CO)n1-c1ccc(Cl)cc1
- growth (NCI-H23 lung): 67%
- growth (NCI-H226 lung): 81%
- growth (NCI-H322M lung): 102%
- growth (HOP-62 NSCLC): 59.7%
- growth (NCI-H460 lung): 35.6%
- growth (NCI-H522 lung): 53.7%
- growth (A549/ATCC NSCLC): 59%
- growth (786-0 renal): 88.4%
- growth (COLO 205 colon): 71.8%
- growth (DU-145 prostate): 81.4%
- growth (K-562 leukemia): 19.3%
- growth (MALME-3M melanoma): 27.6%
- growth (MDA-MB-231 breast): 58.1%
- growth (RXF 393 renal): 57.1%
- growth (SF-268 CNS): 74.2%
- growth (SF-295 CNS): 33.8%
- growth (SF-539 CNS): 44.5%
- growth (UACC-257 melanoma): 83.4%

Compound: Cc1nc2ncc(-c3ccc4ncnc(NCc5ccccc5)c4c3)cc2[nH]1
- growth (NCI-H23 lung): 67.6%
- growth (NCI-H226 lung): 64.6%
- growth (NCI-H322M lung): 65.7%
- growth (HOP-62 NSCLC): 38.9%
- growth (NCI-H460 lung): 89.2%
- growth (HOP-92 NSCLC): 17.4%
- growth (A549/ATCC NSCLC): 77.5%
- growth (786-0 renal): 48.3%
- growth (COLO 205 colon): 84.4%
- growth (DU-145 prostate): 27.4%
- growth (K-562 leukemia): 84.2%
- growth (MALME-3M melanoma): 63.4%
- growth (MDA-MB-231 breast): 24.4%
- growth (RXF 393 renal): -18.1% (active)
- growth (SF-268 CNS): 37.6%
- growth (SF-295 CNS): 61.5%
- growth (SF-539 CNS): 60.6%
- growth (UACC-257 melanoma): 75.7%
- growth (M14 melanoma): 81.4%

Compound: O=C(c1ccc(O)c(C(=O)N2Cc3ccc(OCCC[P+](c4ccccc4)(c4ccccc4)c4ccccc4)cc3C2)c1)N1Cc2cccc(F)c2C1
- growth (NCI-H23 lung): 87.3%
- growth (NCI-H226 lung): 92.3%
- growth (NCI-H322M lung): 94.3%
- growth (HOP-62 NSCLC): 102%
- growth (NCI-H460 lung): 69.7%
- growth (NCI-H522 lung): 72.9%
- growth (A549/ATCC NSCLC): 99.8%
- growth (786-0 renal): 98.5%
- growth (COLO 205 colon): 52.3%
- growth (DU-145 prostate): 99%
- growth (K-562 leukemia): 27.1%
- growth (MALME-3M melanoma): 73.2%
- growth (MDA-MB-231 breast): 92.9%
- growth (RXF 393 renal): 96.4%
- growth (SF-268 CNS): 92.7%
- growth (SF-295 CNS): 84.9%
- growth (SF-539 CNS): 55.6%
- growth (UACC-257 melanoma): 48.5%
- growth (M14 melanoma): 95.1%
